proKLK7 act: activators of human kallikrein-7 zymogen | P49862 | purified proKLK7, EDANS-DABCYL substrate fluorescence; 100% is mature enzyme control, 0% vehicle | activation, % at 7 µM | 0.9% of 370,000 active | AID 652039;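 active = activation above the mean of all tested compounds plus 3 SD, computed per campaign excluding outliers beyond control limits, cut at about 13% in these data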
Target sequence (P49862 whole entry, looked up): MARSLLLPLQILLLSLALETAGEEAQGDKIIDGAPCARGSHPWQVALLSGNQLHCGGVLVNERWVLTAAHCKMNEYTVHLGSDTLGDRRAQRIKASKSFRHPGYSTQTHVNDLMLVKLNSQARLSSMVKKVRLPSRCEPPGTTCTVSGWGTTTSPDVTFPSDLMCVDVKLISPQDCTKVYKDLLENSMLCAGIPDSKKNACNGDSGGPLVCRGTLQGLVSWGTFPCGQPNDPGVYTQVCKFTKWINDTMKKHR
SMARCA2 act: SMARCA2 function activation, primary screen. activation, % at 9.1 µM. 1% of 370,000 active. MG213 cells, MMTV-luciferase reporter, dexamethasone, overnight. AID 652017; in the data active = activation above about 7.8%;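 also: 0% = vehicle wells and 100% = reference activator wells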
FAS-TE inh: inhibitors of human fatty acid synthase thioesterase domain | P49327 | recombinant FAS-TE, OMFH fluorogenic substrate, fluorescence endpoint | 0.67% of 360,000 active | inhibition, % at 15 µM;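 active = compounds whose normalised, plate-corrected inhibition of enzyme fluorescence in the single-dose primary screen is 50% or more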;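 also: 0% = DMSO with enzyme and 100% = substrate without enzyme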
GAA850 FXN act: increases GAA850 frataxin promoter reporter activity | HEK293 lucGAA850 FXN promoter luciferase reporter, 24 h; percent of 10 µM SAHA response | activation, % at 6 µM | 0.56% of 360,000 active;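 active = activation above the average of all compounds screened plus 3 SD, cutoff fixed separately per campaign, cut at about 7.5% in these data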;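 also: 0% = DMSO wells and 100% = 10 µM SAHA wells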
GAA30 FXN cntr: activates GAA30 frataxin promoter, counter-screen for GAA850 activators. 66% of 1,900 active. activation, % at 6 µM. shares compounds with GAA850 FXN act. HEK293 lucGAA30 FXN promoter luciferase, 24 h; DMSO = 0%, 5 µM ipriflavone = 100%;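 active = mean activation above the mean of solvent-only control wells plus 3 SD, cut at about 22% in these data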;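 also: counterscreen of GAA850 promoter hits where activity marks nonselective or luminescence artifacts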
GAA850 confirm: GAA850 FXN promoter activation confirmation. shares compounds with GAA850 FXN act. HEK293 lucGAA850 FXN promoter luciferase reporter, 24 h; 100% = activation by SAHA. activation, % at 6 µM. 86% of 1,900 active;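 active = mean activation above a set limit taken from the primary screen, cut at about 8% in these data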;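 also: 0% = DMSO wells and 100% = 10 µM SAHA wells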
* hit, by the source's call. Most compounds without a hit are left out; they make up all but 2.9% or so of the library.

Screening CCc1nc2ccc(C(=O)N3CCN(S(=O)(=O)CC)CC3)cn2c1N(C=O)Cc1ccc(OC)cc1 returned proKLK7 act 0, SMARCA2 act 3, FAS-TE inh -4 and GAA850 FXN act -1.
Screening C=CCSc1nc(N)c(C#N)c(-c2ccccc2)c1C#N returned proKLK7 act -3, SMARCA2 act -4, FAS-TE inh -7, GAA850 FXN act 11*, GAA30 FXN cntr 18 and GAA850 confirm 17*.
CCn1c(=O)[nH]c(=O)c2c(N)c(C(=O)c3cc(F)ccc3F)sc21 was read as proKLK7 act 0, SMARCA2 act 2, FAS-TE inh 3, GAA850 FXN act 8.7*, GAA30 FXN cntr 23* and GAA850 confirm 18*.
O=c1[nH]c2ccccc2nc1/C=C/c1ccc(O)cc1 was read as proKLK7 act 5, SMARCA2 act 4, FAS-TE inh -3, GAA850 FXN act 7.6*, GAA30 FXN cntr 121* and GAA850 confirm 35*.
For Cc1ccc(NC(=O)c2cc3ccccc3oc2=O)cc1S(=O)(=O)N(C)C the results were FAS-TE inh -4 and GAA850 FXN act -15.
For CC(=O)Nc1cccc(OCC(=O)NC(C)C(C)C)c1 (stereo unspecified) the results were proKLK7 act 0, SMARCA2 act -1, FAS-TE inh -6 and GAA850 FXN act 2.
Screening Cc1cccc(Nc2nc(-c3sc(C)nc3C)cs2)c1 returned proKLK7 act 0, SMARCA2 act 0, FAS-TE inh 18, GAA850 FXN act 8.5*, GAA30 FXN cntr 97* and GAA850 confirm 32*.
Screening O=C(Nc1ccc(Br)cc1Cl)c1ccc2c(=O)n3c(nc2c1)CCC3 returned proKLK7 act 1, SMARCA2 act 0, FAS-TE inh 8, GAA850 FXN act 7.9*, GAA30 FXN cntr 88* and GAA850 confirm 23*.
CCCCS(=O)(=O)N1C2=NC(C(=O)OC)=C(C(=O)OC)[C@@H]3N(C)c4ccc(OC)cc4[C@]23C[C@H]1C(=O)OC was read as FAS-TE inh 4 and GAA850 FXN act 0.
Cc1cc(C(=O)N(C)CC2CCCN(CCc3ccc(F)cc3)C2)c(C)o1 (stereo unspecified) was read as proKLK7 act -1, SMARCA2 act 3, FAS-TE inh -5 and GAA850 FXN act -1.
`Cc1cc(C)n2nc(-c3cccc(Br)c3)cc2n1` gave proKLK7 act -2, SMARCA2 act 4, FAS-TE inh 13, GAA850 FXN act 9.1*, GAA30 FXN cntr 107* and GAA850 confirm 44*.
For Nc1n[nH]c(N)c1N=Nc1ccc(Cl)cc1 the results were proKLK7 act 0, SMARCA2 act -2, FAS-TE inh -7, GAA850 FXN act 8.7*, GAA30 FXN cntr 71* and GAA850 confirm 15*.
`Cc1cc(C)c(C#N)c(SCC(=O)c2ccccc2)n1` gave proKLK7 act 0, SMARCA2 act -1, FAS-TE inh 44 and GAA850 FXN act 1.
Cc1ccc2nc(SCc3ccc([N+](=O)[O-])cc3)nc(C)c2c1 was read as proKLK7 act 0, SMARCA2 act -3, FAS-TE inh 36 and GAA850 FXN act 1.
For CC(C)CCOP(=O)(c1ccc(N(C)C)cc1)C(O)c1c(Cl)cccc1Cl (stereo unspecified) the results were proKLK7 act 1, SMARCA2 act -2, FAS-TE inh 7, GAA850 FXN act 20*, GAA30 FXN cntr 26* and GAA850 confirm 14*.
Screening COC(=O)[C@H](Cc1c[nH]c2ccccc12)NC(=O)NCc1ccccc1 returned proKLK7 act 1, SMARCA2 act 1, FAS-TE inh -3 and GAA850 FXN act -2.
`Cc1cccc(NC(=O)Nc2ccccn2)c1C` gave proKLK7 act 0, SMARCA2 act 5, FAS-TE inh -6 and GAA850 FXN act 7.
Screening CCCOC(=O)c1c(N)sc(C(=O)OCC)c1C returned proKLK7 act 1, SMARCA2 act 3, FAS-TE inh 12, GAA850 FXN act 14*, GAA30 FXN cntr 64* and GAA850 confirm 25*.
For COc1ccc(-c2nc(Cn3c(SCc4ccc(C)cc4)nc4ccncc43)c(C)o2)cc1OC the results were proKLK7 act -2, SMARCA2 act 1, FAS-TE inh 9 and GAA850 FXN act 3.
Nc1c(Cl)ncnc1N/N=C/c1ccc(O)cc1 was read as proKLK7 act 1, SMARCA2 act 1, FAS-TE inh -7, GAA850 FXN act 7.8*, GAA30 FXN cntr 52* and GAA850 confirm 14*.
For NC(Cc1ccc(C(F)(F)F)cc1)c1csc(NC(=O)Nc2ccccc2Cc2ccccc2)n1 (stereo unspecified) the results were proKLK7 act 0, SMARCA2 act -3, FAS-TE inh -33, GAA850 FXN act 15*, GAA30 FXN cntr 20 and GAA850 confirm 15*.
Cn1c(=O)c2c(-c3ccccc3)n(-c3ccccc3)cc2n(C)c1=O was read as proKLK7 act 0, SMARCA2 act -1, FAS-TE inh 3 and GAA850 FXN act -1.
`O=C(NCc1cccs1)c1cc(-c2ccc(O)cc2)on1` gave proKLK7 act 0, SMARCA2 act 1, FAS-TE inh 0, GAA850 FXN act 8.9*, GAA30 FXN cntr 103* and GAA850 confirm 32*.
For Cc1cc(CCNC=O)c(C)c2c1sc1ccccc12 the results were proKLK7 act 0, SMARCA2 act 1, FAS-TE inh 3 and GAA850 FXN act 0.
O=C1NC(Cc2ccccc2)c2nc3cc(F)ccc3c(=O)n2-c2ccc(Cl)cc21 (stereo unspecified) was read as proKLK7 act 0 and SMARCA2 act -1.
CCOC(=O)c1c(NC(=O)c2cccnc2Cl)sc(C(=O)N(C)C)c1C was read as proKLK7 act 0, SMARCA2 act -2, FAS-TE inh -8, GAA850 FXN act 10*, GAA30 FXN cntr 10 and GAA850 confirm 7.
`CN(C)c1ccc(NS(=O)(=O)c2ccc(-c3csnn3)cc2)cc1` gave proKLK7 act 1, SMARCA2 act -2, FAS-TE inh 5 and GAA850 FXN act 1.
`CCOC(=O)c1c(-c2ccccc2)csc1NC(=O)c1ccc(S(=O)(=O)N2CC(C)OC(C)C2)cc1` (stereo unspecified) gave proKLK7 act 0, SMARCA2 act -4, FAS-TE inh 16 and GAA850 FXN act 3.
NC(=O)COC(=O)/C=C/c1ccccc1[N+](=O)[O-] was read as proKLK7 act -1, SMARCA2 act 1, FAS-TE inh -6 and GAA850 FXN act 2.
Cc1ccc2c(c1)c1nc3ccccc3nc1n2C was read as proKLK7 act 1, SMARCA2 act 2, FAS-TE inh 3 and GAA850 FXN act 7.
Screening CC(=O)c1cc(NC(=O)c2ccccc2)c(=O)oc1C returned proKLK7 act 0, SMARCA2 act 0, FAS-TE inh -2 and GAA850 FXN act 4.
O=C(COC(=O)Cc1n[nH]c(=O)c2ccccc12)Nc1ncc(Cl)cc1Cl was read as proKLK7 act 0, SMARCA2 act 1, FAS-TE inh -6 and GAA850 FXN act 0.
